FBW7 act: activators of human E3 ligase FBW7; AID 1259310; AlphaScreen FBW7–phospho-cyclin E peptide binding, activator screen; normalized activity (activation), % at 26.1 µM; hit rate 0.13% among 650,000; in the data active = normalized activity above about 1.9%;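 note: purified mutant Fbw7 with reduced substrate affinity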
Target sequence (Q969H0 whole entry, looked up): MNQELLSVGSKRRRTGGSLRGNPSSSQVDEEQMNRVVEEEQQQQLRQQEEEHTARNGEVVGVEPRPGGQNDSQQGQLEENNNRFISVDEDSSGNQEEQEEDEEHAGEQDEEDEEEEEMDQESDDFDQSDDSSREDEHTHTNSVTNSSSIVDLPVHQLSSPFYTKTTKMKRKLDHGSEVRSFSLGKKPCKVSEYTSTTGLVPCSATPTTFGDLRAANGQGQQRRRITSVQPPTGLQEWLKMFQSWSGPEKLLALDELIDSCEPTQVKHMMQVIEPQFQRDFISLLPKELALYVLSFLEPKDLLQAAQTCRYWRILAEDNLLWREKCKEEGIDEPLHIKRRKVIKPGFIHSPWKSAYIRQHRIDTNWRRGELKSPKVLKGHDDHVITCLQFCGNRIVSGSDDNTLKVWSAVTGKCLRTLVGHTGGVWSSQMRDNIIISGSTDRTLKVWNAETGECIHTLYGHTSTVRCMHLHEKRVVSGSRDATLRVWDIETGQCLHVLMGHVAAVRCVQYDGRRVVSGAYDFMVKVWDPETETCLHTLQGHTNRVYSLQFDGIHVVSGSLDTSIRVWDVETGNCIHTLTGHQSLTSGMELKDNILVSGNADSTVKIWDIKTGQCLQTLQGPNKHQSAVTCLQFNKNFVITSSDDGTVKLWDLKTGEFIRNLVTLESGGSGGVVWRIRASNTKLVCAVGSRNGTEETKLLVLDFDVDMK
TEAD-YAP inh: TEAD-YAP interaction inhibition | HEK-TIYL cells, TEAD-Gal4/YAP UAS-luciferase luminescence | inhibition, % at 9.12 µM | hit rate 1.4% among 640,000 | AID 1259422; in the data active = inhibition above about 32%;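 note: 0% = median of test compound wells and 100% = reference inhibitor wells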
GPR151 activ: activates the human receptor GPR151; Q8TDV0; PathHunter beta-arrestin GPR151 cells, luminescence; activation, % at 11.2 µM; hit rate 1% among 650,000; in the data active = activation above about 4.9%;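 note: 0% = median of compound wells and 100% = cells with positive control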
MITF inh: blocks human microphthalmia-associated transcription factor | O75030 | AlphaScreen MITF homodimerization, bead proximity signal | inhibition, % at 2.6 µM | hit rate 0.91% among 650,000; in the data active = inhibition above about 50%;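 note: 0% = vehicle wells with protein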
Starred values were filed as active, the others as inactive; ! = a repeat was not active. Most compounds without a hit are left out; they make up all but 3.5% or so of the library.

SMILES	FBW7 act	TEAD-YAP inh	GPR151 activ	MITF inh
CC1Cc2ccccc2N1S(=O)(=O)c1ccc2[nH]c(=O)[nH]c2c1 (stereo unspecified)	0	37*	1	10
CCC/C=N/NC(=O)c1ccc(O)cc1	0	-18	-1	10
CC(=O)Nc1ccc(Nc2nc(-c3cccc(N)c3)nc3c2ncn3C(C)C)cc1	0	38*	-1	11
COc1cc(Nc2cc(Nc3ccccn3)nc(N)n2)cc(OC)c1OC	0	44*	1	-9
Cn1cccc1CC(=O)NNC(=O)C1CC2C=CC1C2 (stereo unspecified)	0	-1	1	-5
Cc1ccc(C(=O)Nc2cc(C)c(C)cc2O)cc1	0	0	-3	0
O=C(CNc1ccccc1)N/N=C/c1cc([N+](=O)[O-])ccc1O	0	23	5	54*
CCOc1ccc(-n2c(N)c(C(=O)Nc3ccccc3C)sc2=S)cc1	0	7	0	13
O=C(c1ccc(N2CCCCC2)c([N+](=O)[O-])c1)N1CCOCC1	0	-10	0	2
Cc1cc(Cc2c(O)nc(SCc3ccccc3)[nH]c2=O)ccc1OC(C)C	0	6	-1	-8
N#Cc1ccsc1NC(=O)/C=C/c1ccccc1	0	64*	-11	-13
CCC(Sc1nc2ccccc2c(=O)n1Cc1ccccc1OC)C(=O)NCc1cccnc1 (stereo unspecified)	0	-8	-1	-2
COc1ccc(OC)c(NC(=O)COc2ccccc2C(C)(C)C)c1	0	-4	-1	17
COc1ccc(C(=O)c2ccc(N(C)C)cc2)c(OC)c1	0	55*	1	4
COc1ccc(Nc2ccnc3c(-c4cccc(CO)c4)cnn23)cn1	0	98*	-3	5
Cc1nc2sc(C(c3ccco3)N3CCN(Cc4ccccc4)CC3)c(O)n2n1 (stereo unspecified)	0	-1	0	-4
Nc1ccc(OCc2ccc(COc3ccc(N)cc3)cc2)cc1	17*	21	1	-116
O=C(Cc1ccc(F)cc1)Nc1cc(Nc2ccccc2CO)c(C(F)(F)F)cn1	0	62*	-2	3
CCCS(=O)(=O)N1CCN(Cc2cccc(F)c2)CC1	0	-9	2	45
CCC(=O)NC(c1ccc(C)cc1)c1ccc2cccnc2c1O (stereo unspecified)	-1	88*	-1	28
COc1ccccc1-c1cnc2c(NC3CCC(O)CC3)nccn12 (stereo unspecified)	0	50*	0	14
O=C(NCCc1ccccc1)c1ccc(OC2CCN(C(=O)c3ccoc3)CC2)cc1	0	53*	1	11
CC(=O)N(/N=C1\Sc2ccccc2C1=O)c1ccc(Br)cc1	0	-12	0	27
COc1ccc2cc(-c3nnc(Nc4ccc(OC)c(OC)c4)s3)c(=O)oc2c1	0	7	0	7
N#Cc1ccsc1NC(=O)c1cccc2ccccc12	0	47*	1	-5
SMILES	FBW7 act	TEAD-YAP inh	GPR151 activ	MITF inh
O=C1CCCC2=C1C(c1ccc(Cl)c(Cl)c1)Nc1ccc(C(=O)c3ccccc3)cc1N2 (stereo unspecified)	0	50*	0	4
O=C(Nc1sc2c(c1C(=O)O)CCCCC2)c1cccs1	0	42*	-8	0
CCOc1ccccc1N1CCN(Cc2cc(OC)c(OC)c(OC)c2)CC1	1	41*	-1	35
CCc1cc2c3c(c1)C1(C(=O)N3C(C)(C)C=C2C)C(C#N)=C(N)OC2=C1C(=O)CC(C)(C)C2 (stereo unspecified)	0	3	0	14
Nc1ccc(C(=O)Nc2ccc(N)cc2N)cc1	0	9	4	4
Cc1ccccc1C(=O)/C=c1\[nH]c(=O)/c(=C\c2cccc(O)c2)s1	0	57*	0	4
O=C(Nc1nc2c(s1)CCCC2)c1ccccc1Cl	0	45*	-8	-6
Cc1sc2nc(SCC(=O)NC3CCCCC3)n(C)c(=O)c2c1C	0	6	4	5
C/C(Cn1nc([N+](=O)[O-])cc1C)=N/NC(=O)c1cc(O)c(O)c(O)c1	0	8	0	56*
Cc1ccc(-n2c(C)cc(/C=N/NC(=O)CN3CCOCC3)c2C)c(C)c1	0	5	-1	11
CCOCCOC(=O)C1=C(C)NC2=C(C(=O)CCC2)C1c1cccc(Br)c1 (stereo unspecified)	0	12	2	-8
c1ccc(-c2cc(NCCCN3CCOCC3)nc(-c3ccccn3)n2)nc1	-1	64*	-1	117*
CC(=O)Nc1ccc(NC(=O)Cc2cn(-c3ccc(N4CCN(c5ccccn5)CC4)nn3)c3ccccc23)cc1	0	-35	0	3
O=C(NC1CCN(C(=O)Nc2ccccc2)CC1)c1ccccc1F	0	1	0	7
Cc1ccc(/C=c2/sc3nc4ccccc4n3c2=O)cc1	0	73*	-1	-5
CCOc1ccc(NC(=O)c2ccc(F)c(S(=O)(=O)NCc3ccccc3)c2)cc1	0	37*	0	7
Cc1ccc(-c2cc(NC(=O)CN3C(=O)CN(C)C3=O)n(-c3ccccc3)n2)cc1	0	-6	2	1
Cc1ccccc1NCC(=O)N/N=C\c1ccc(O)cc1O	0	1	-1	-20
CC1=C(C(=O)Nc2ccccc2)C(c2ccc(OC(=O)c3ccccc3)cc2)n2nnnc2N1 (stereo unspecified)	0	-3	0	2
C/C(CC(=O)Nc1ccc(F)cc1F)=N\NC(=O)c1ccc(O)cc1	2.1*	-17	-1	16
Cc1ccc2sc(-c3ccc(NC(=O)c4ccc(Br)cc4)cc3)nc2c1	0	-6	2	12
Cc1ccc2nc(-c3ccc(Br)c(N)c3)oc2c1	1	70*	-2	20
Nc1ccc(NC(=O)c2cccc(C(=O)Nc3ccc(N)cc3N)c2)c(N)c1	0	7	1	-2
Cn1c(=O)n(Cc2ccc(C(C)(C)C)cc2)c(=O)c2c1ncn2Cc1ccccc1	0	-7	0	8
Cc1ccc(-c2ccc(-c3nnc(N)o3)s2)s1	2.3*	-24	-4	-3
SMILES	FBW7 act	TEAD-YAP inh	GPR151 activ	MITF inh
Cc1ccc(-c2noc(CCC(=O)N3CCCCC3C)n2)cc1 (stereo unspecified)	0	-10	1	1
COc1ccccc1C1C(C(=O)OC2CCCC2)=C(C)NC2=C1C(=O)CC(c1ccccc1)C2 (stereo unspecified)	2.6*	-2	1	2
COc1cccc(Nc2cc(C)nc3ccc(OC)cc23)c1	0	8	1	29
Nc1nc(NCCO)cc(Nc2ccncn2)n1	0	-9	1	4
O=C(NCCn1ccnc1)C1CC12CCN(Cc1cc3ccccc3o1)CC2 (stereo unspecified)	0	1	1	6
CC(C)(C)OC(=O)N/N=C\c1cccc(/C=N/NC(=O)OC(C)(C)C)c1	1	65*	-2	13
Cc1cc(C)nc(Oc2ccc(N)cc2)n1	1.9*	52*	0	16
COc1ccc(-c2cc3nc4c(c(NCc5cccnc5)n3n2)CCC4)cc1OC	0	36*	1	-3
CCS(=O)(=O)C1=NSC2=NC(=O)/C(=C\c3ccc(OC)c(OC)c3)C(=N)N21	0	-8	0	-7

Assay outcomes as filed in PubChem.
